Hit rate of the full screen: of about 340,000 compounds, about 1,800 (0.53%) were called active. Many of the other results were omitted from the sample, so actives are more common in it than they were. Values without a mark were called inactive.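 How the source made its calls: active means activation over 3 SD above normal in the single-dose calcium agonist read (cut at about 30% in these data); inactive means the rest.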
The molecules below were run against D(2) dopamine receptor (Homo sapiens) (UniProt P14416) (assay: HTS Assay for Allosteric Agonists of the Human D2 Dopamine Receptor: Primary Screen for Agonists). Details: HEK293 T-REx D2 cells, calcium flux agonist mode; at 2 µM; hits give high values.
From the text: NIH Chemical Genomics Center [NCGC] NIH Molecular Libraries Probe Centers Network [MLPCN] MLPCN Grant: NS064831-01 Assay Submitter (PI): David Sibley Dopamine receptors (DARs) are involved in the etiology and/or therapy of a number of neuropsychiatric and endocrine disorders. For instance, all receptor-based antiparkinsonian drugs work via stimulating the D2 DAR subtype whereas all FDA-approved antipsychotic agents are antagonists of this receptor. […] There are three different types of allosteric modulators that we are seeking, two of which will stimulate or augment receptor signaling, allosteric agonists and potentiators, while the third, allosteric antagonists, will attenuate receptor signaling. The present primary screening assay measures compound agonism by tracking calcium flux in a […], inducible Hek293 Trex D2 cell line.
Freshly passaged cells are plated in 1536 well black, clear bottom plates at a density of 4000 cells/well in 3 ul of complete media containing 1x tetracycline inducer. After an overnight incubation at […] in 5% CO2, cells are loaded with 2 ul of the no wash Calcium Assay Kit (ABD Bioquest) and incubated at room temperature for 30 to 90 minutes. Agonist read: A 10 cycle (1 second/cycle) baseline measurement is taken and then the FDSS online 1536 pintool delivers 23 nl of compound library (as well as dopamine controls) to the plate. The plate is measured for kinetically at 1 cycle/sec for 180 seconds and is considered to be the agonist portion of the assay (eg, compounds which activate a positive calcium response during this portion are flagged as potential agonists). Following the 180 second read, 1 ul of either an EC20 (positive modulation assay) or EC80 (negative modulation assay) is delivered by an onboard pipette head. Measurements are taken kinetically for an additional 180 seconds.
Further: 0% is about no effect.

D(2) dopamine receptor (Homo sapiens), sequence (P14416 whole entry, looked up): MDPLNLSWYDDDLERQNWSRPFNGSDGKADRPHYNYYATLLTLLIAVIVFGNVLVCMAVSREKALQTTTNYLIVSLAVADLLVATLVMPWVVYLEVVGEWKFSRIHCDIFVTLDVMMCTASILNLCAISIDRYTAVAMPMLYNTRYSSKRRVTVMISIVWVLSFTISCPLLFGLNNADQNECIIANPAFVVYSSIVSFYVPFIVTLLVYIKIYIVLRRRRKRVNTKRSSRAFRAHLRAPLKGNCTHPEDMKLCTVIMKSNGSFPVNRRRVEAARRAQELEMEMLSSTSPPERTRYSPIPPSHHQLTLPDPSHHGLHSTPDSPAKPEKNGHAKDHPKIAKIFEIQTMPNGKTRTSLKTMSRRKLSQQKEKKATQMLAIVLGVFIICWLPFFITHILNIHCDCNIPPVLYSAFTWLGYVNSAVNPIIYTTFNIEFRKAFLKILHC

| SMILES | activation |
| --- | --- |
| Clc1ccc(CN2CCCCCC2)cc1Cl | 0.701% |
| Cc1ccccc1CNC(=O)C(=O)NCC(c1cccs1)S(=O)(=O)c1cccs1 (centres undefined) | 0.367% |
| O=C(Nc1cc(-c2nc3ccccc3o2)ccc1Cl)c1cc([N+](=O)[O-])ccc1N1CCOCC1 | -0.175% |
| COc1cccc(OC)c1OCCN1CCN(C(=O)c2ccco2)CC1 | 87.8% (active) |
| CCOc1cc(C2c3c(-c4ccc(Br)cc4)n[nH]c3C(=O)N2c2ccc(Cl)cc2)ccc1O (centres undefined) | 0.413% |
| CCOc1ccc(CNC(=O)c2ccc(CS(=O)c3ccccc3)o2)cc1 (centres undefined) | -0.363% |
| COc1cccc(CNC(=O)C(=O)NCC(c2cccs2)S(=O)(=O)c2ccccc2)c1 (centres undefined) | 17.6% |
| CCCN(CCC)CCNC(=O)Cn1cnc2sc(C)c(S(=O)(=O)N3CCC(C)CC3)c2c1=O | 0.0784% |
| COc1cccc(CNC(=O)C2CCCN(c3ncnc4c3nc3n4CCCCC3)C2)c1 (centres undefined) | -0.0991% |
| O=C(CSc1nc2c(c(=O)[nH]1)CN(Cc1ccc3c(c1)OCO3)CC2)Nc1cc(F)ccc1F | 0.843% |
| Cc1ccc2c(=O)oc(N(C)C)nc2c1 | -0.369% |
| CSc1cccc(NC(=O)CN2C(=O)CCc3cc(S(=O)(=O)N4CCCCC4)ccc32)c1 | 1.49% |
| O=C(CCCNS(=O)(=O)c1cccc2nsnc12)NCCN1CCN(c2ccccc2F)CC1 | 24.7% |
| O=C(NCCc1c[nH]c2ccccc12)C1CCN(Cc2ccc(Br)cc2)CC1 | -0.253% |
| COC(=O)c1ccc(Cn2c(SCC(=O)N(C)c3ccccc3)nc3ccccc32)cc1 | 0.816% |
| CCSc1nnc2c(n1)OC(c1ccc(OCC(=O)O)cc1)Nc1ccccc1-2 (centres undefined) | -0.918% |
| COc1ccc(OC)c2sc(N3CCN(C(=O)C4COc5ccccc5O4)CC3)nc12 (centres undefined) | -0.0345% |
| COc1ccc(CNC(=O)CSCc2nc(-c3ccccc3F)oc2C)cc1 | -0.228% |
| Cc1ccc(C)c(N2CCN(C(=O)Cn3nc(C)c4sc5ccccc5c4c3=O)CC2)c1 | -0.843% |
| CC(C)c1ccc(OCC(O)Cn2cnc3ccccc32)cc1 (centres undefined) | 1.03% |
| Cc1c(NC(=O)c2cc(=O)c3ccccc3o2)c(=O)n(-c2ccccc2)n1C | 0.0233% |
| COc1ccc(Cl)cc1NC(=O)Cn1c(=O)c2ccccc2n2nncc12 | 0.159% |

| SMILES | activation |
| --- | --- |
| Cc1ccc(Nc2ccc3cc(S(=O)(=O)N4CCCCC4)ccc3n2)cc1F | 0.936% |
| Cc1cccn2c(=O)c(/C=C(\C#N)C(N)=O)c(N3CCCCCC3)nc12 | -0.181% |
| CC(Sc1oc(-c2ccco2)nc1S(=O)(=O)c1ccc(Br)cc1)c1ccccc1 (centres undefined) | 0.011% |
| CCN(CC)CCC(c1ccc2c(c1)OCO2)c1c(OC)cc(OC)c2c(-c3ccccc3)cc(=O)oc12 (centres undefined) | -1.38% |
| CCc1ccccc1NC(=O)Cc1ccc(NC(=O)N2CCCCc3ccccc32)cc1 | 0.173% |
| CCc1ccc(NC(=O)C(C)OC(=O)/C=C/c2cccc([N+](=O)[O-])c2)cc1 (centres undefined) | -0.67% |
| O=C(CC1C(=O)NCCN1C(=O)c1ccc([N+](=O)[O-])cc1)Nc1cccc(Cl)c1 (centres undefined) | -0.121% |
| CC1CCN(S(=O)(=O)c2ccc3c(c2)N(CC(=O)NCc2ccccc2Cl)C(=O)CO3)CC1 | -0.934% |
| Cc1nc(SCC(=O)N2CCN(c3ccccc3)CC2)[nH]c(=O)c1C | 16% |
| O=C(NC1CC(=O)N(c2ccc(F)cc2)C1)C1CCCCC1 (centres undefined) | 1.31% |
| Cc1ccc(CN2C(=O)N/C(=C/c3cc(C)n(-c4ccccn4)c3C)C2=O)cc1 | -1.58% |
| CCc1nnc(SCc2c(F)cccc2Cl)c2cc3sccc3n12 | 0.47% |
| CCC(CC)NC(=O)/C=C/c1cccc([N+](=O)[O-])c1 | 55.2% (active) |
| Cc1ccc(O)c(-c2cc(C(=O)Nc3c(C)n(C)n(-c4ccccc4)c3=O)[nH]n2)c1 | 34.8% (active) |
| CC(CCc1ccccc1)NCC(O)c1cccc([N+](=O)[O-])c1 (centres undefined) | 59.5% (active) |
| Fc1ccc2[nH]c3c(N4CCN(Cc5ccc6c(c5)OCO6)CC4)ncnc3c2c1 | 35.9% (active) |
| CCc1ccc2oc(-c3ccc(N)cc3)nc2c1 | 0.79% |
| COc1cc(OC)cc(C(=O)N[C@H](C(=O)OCC(=O)NC(C)c2ccccc2)C(C)C)c1 (some centres undefined) | 32.6% (active) |
| O=C(NCc1cccs1)C1CCN(S(=O)(=O)c2ccc(Cl)cc2)CC1 | 0.13% |
| Nc1c(C(=O)c2cccs2)sc2nsc(SCCN3CCCCC3)c12 | 52.2% (active) |
| CCC(C)NC(=O)CCCc1ccccc1 (centres undefined) | 1.02% |
| Cc1ccc(O)c(-c2cc(C(=O)NCc3ccccc3)[nH]n2)c1 | 0.766% |

From PubChem BioAssay AID485358 (National Center for Advancing Translational Sciences (NCATS), 2010)
